According to PubChem BioAssay (NCI):
Compounds without any hit were thinned out: in the full panel of roughly 83,000, 20% have a hit.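 Single-concentration screen, 48 h exposure, 96-well plates. Endpoint: percent growth. Below 10 = active.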 A number with no mark means an inactive call. The source made the active and inactive calls.

Tests used:
Assay in all cases: NCI-60 one-dose screen, 48 h (100 = growth as untreated, 0 = no growth, -100 = all killed)
Conditions in all cases: 10 µM unless noted
RPMI-8226 leukemia = system: RPMI-8226 leukemia
OVCAR-8 ovarian = system: OVCAR-8 ovarian
OVCAR-5 ovarian = system: OVCAR-5 ovarian
OVCAR-4 ovarian = system: OVCAR-4 ovarian
SK-OV-3 ovarian = system: SK-OV-3 ovarian
IGROV1 ovarian = system: IGROV1 ovarian
HS 578T breast = system: HS 578T breast
NCI/ADR-RES ovarian = system: NCI/ADR-RES ovarian
T-47D breast = system: T-47D breast
BT-549 breast = system: BT-549 breast
SW-620 colon = system: SW-620 colon
MCF7 breast = system: MCF7 breast
HCT-116 colon = system: HCT-116 colon
HCC-2998 colon = system: HCC-2998 colon
KM12 colon = system: KM12 colon
MDA-MB-435 melanoma = system: MDA-MB-435 melanoma
OVCAR-3 ovarian = system: OVCAR-3 ovarian

SMILES	growth (RPMI-8226 leukemia)	growth (OVCAR-8 ovarian)	growth (OVCAR-5 ovarian)	growth (OVCAR-4 ovarian)	growth (SK-OV-3 ovarian)	growth (IGROV1 ovarian)	growth (HS 578T breast)	growth (NCI/ADR-RES ovarian)	growth (T-47D breast)	growth (BT-549 breast)	growth (SW-620 colon)	growth (MCF7 breast)	growth (HCT-116 colon)	growth (HCC-2998 colon)	growth (KM12 colon)	growth (MDA-MB-435 melanoma)	growth (OVCAR-3 ovarian)
CN(C)CCC=C1c2ccccc2C(C)(C)c2ccccc21	0.547% (active)	88.9%	59.4%	76.5%	99.7%	61.3%	50.8%	77.6%	81%	94.5%	86%	81.2%	53.1%	10.4%	76.9%		
CCOC(=O)c1c(-c2ccc(Cl)cc2)c(C#N)c(=O)n(-c2ccccc2CC)c1N	69.3%	87.1%	92.6%	98.1%	102%	99.8%	102%	91.9%	84.1%	123%	99.9%	90.7%	91.3%	66.4%	79.1%	106%	
CCN(CCNc1ccc(C)c2sc3ccccc3c(=O)c12)CC(C)(C)O	13.5%	87.1%	79.4%	95.7%	76.3%	79.4%		70.9%	80.7%	93.4%	73.6%	81.8%	60%		48.3%	79%	103%
CC(=O)N1N=C(c2ccc(Nc3nc(Nc4ccc(F)cc4)nc(Nc4ccc(F)cc4)n3)cc2)CC1c1cccc([N+](=O)[O-])c1 (stereo unspecified)	19.8%	91.6%	75.5%	47.8%	110%	76.9%		67.2%	80.3%	102%	96.9%	88.3%	92.9%	54%	104%	111%	235%
CCN1C(=O)N(CC)C2Nn3c(s/c(=C4\C(=O)N(C)c5ccccc54)c3=O)=NC21 (stereo unspecified)	48.2%	38%	53.8%	59.6%	63.4%	43.3%	38.3%	6.8% (active)	27.5%	53.9%	26.3%		11.1%	88.6%	29.8%	-59.6% (active)	
NC(N)=NN=C(c1ccccc1)c1ccccc1	25%	40%	79.3%	71%	5.22% (active)	48.1%		59.3%	12.2%	44.1%	28.1%	16.3%	29%		32.5%	-23.8% (active)	21.3%
Cc1c(Cl)cc(-n2c(=O)c3ccccc3c3ccccc3c2=O)cc1Cl	91.8%	105%	101%	104%	98.4%	86.7%		102%	93.9%	89.8%	109%	98%	101%	95.5%	111%	104%	127%
Cc1ccc(S(=O)(=O)n2cc(CNc3ccc(N4CCOCC4=O)cc3)c3ccccc32)cc1	67.9%	81.7%	30.1%	62.3%	87.4%	67.5%		78%	56.9%		78.7%	61.9%	76.8%	97.8%	96.7%	97%	86.8%
Cc1cc(C(=O)c2ccccc2)c(C)c2c1[nH]c1ccc(Cl)cc12	-0.677% (active)	21.9%	43.5%	43.5%	38%	19.1%		7.25% (active)	63.5%	5.82% (active)	26.3%	13.1%	5.1% (active)	21.8%	0.781% (active)	-25.4% (active)	-51% (active)
COc1ccc(C(=NN=C(N)N)c2ccc(OC)cc2)cc1	49.4%	56.7%	69.1%	39.3%	11%	36.3%		83.5%	8.87% (active)	30.6%	25.3%	5.47% (active)	21.5%		21.2%	-35.2% (active)	17%
COc1cccc(/C=C/C(=O)c2c(C)nc3ccccc3c2/C=C/c2ccc(C)cc2)c1OC	8.55% (active)	49.6%	67.5%	56.6%	84.8%	36.4%	68.3%	40.6%	29.1%	69.1%	31%	13.8%		36.4%	65.6%	55.5%	
Cc1nn(-c2ccccc2)c(Oc2ccc(Cl)cc2)c1/C=N\N=c1/sc2ccccc2n1C	77.4%	89.1%	106%	106%	74.2%	84.7%		98.1%	66.4%		77.8%	85%	73.2%	103%	94.6%	97.2%	101%
CC(C)C(NC(=O)C1(NC(=O)OCc2ccccc2)CCCC1)C(=O)O (stereo unspecified)	111%	110%	94.8%	124%	96.2%	107%		104%	103%	83.7%	96.9%		97.6%		111%	109%	120%
O=c1[nH]nc(-c2ccccc2)c2c(-c3ccccc3)onc12	19.5%	54.3%	58.7%	64.1%	15.4%	13.2%		30.4%	20.1%	22.8%	22.2%	25.6%	35.7%	35.1%	29.8%		-15.8% (active)
COc1cc(C(=O)c2cc(C)c3[nH]c4ccc(Cl)cc4c3c2C)cc(OC)c1OC	22.4%	28.5%	42.3%	56.4%	45.7%	9.24% (active)	43.5%	0.863% (active)	70.4%	14.4%	25.7%	13.9%	3.67% (active)	14.2%	-5.01% (active)	-21.7% (active)	
O=C(N=c1oc2ccccc2cc1-c1cc2ccccc2[nH]1)c1ccc(Cl)cc1	38.5%	50.5%	89.3%	57.7%	57.3%	29.7%		38.6%	47.5%		25.1%	30.4%	20%	81.9%	29.1%	96.4%	50.5%
COc1cc(/C=N/NC(=O)Cn2c(C(C)C)nc3ccccc32)ccc1O	87%	98.8%	94.6%	108%	100%	91.1%	98.2%	99.3%	94%	100%	95.7%	95.1%	82.4%	103%	97.6%	100%	
COc1cc(C2CC(=O)Nc3c2c(C)nn3-c2nc3ccccc3[nH]2)c(OC)c(OC)c1OC (stereo unspecified)	55.1%	47.4%	104%	73.1%	40%	76.9%	25.5%	57.7%	40.8%	52.7%	26.7%	25.4%	23.5%	95.2%	35.1%	-36.4% (active)	
COc1ccc(NC(=O)CSc2nnc(-c3cc(-c4ccc(S(N)(=O)=O)cc4)nc4ccccc34)n2-c2ccccc2)cc1	57.9%	75.4%	92.8%	88.6%	89.8%	77.9%		104%	58.2%		97.6%	78.8%	73.9%	101%	92.7%	92.2%	95.1%
